Source: PubChem
Shn3 3UTR inh = reduction of Shn3 3'UTR firefly luciferase signal, primary screen, Schnurri-3 inhibitor project, cell-based, Clone20 osteoblasts, set 2; hit rate 0.52% among 360,000; inhibition, % at 12.5 µM; Clone20 osteoblast Shn3 3'UTR firefly luciferase, 24 h; AID 588674, 2011;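 active means mean inhibition of at least 75% with every replicate also reaching 75%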;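 further: 0% = median of neutral control wells and 100% = pilot-screen positive control compound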
Mdm2 MdmX PPI = inhibitors of human Mdm2-MdmX association, primary screen, cell-based, luminescence, split luciferase, SaOS-2, uHTS | Protein Mdm4 (Homo sapiens) + E3 ubiquitin-protein ligase Mdm2 (Homo sapiens), … | SaOS-2 split-luciferase Mdm2/MdmX complementation | inhibition, % at 8 µM | hit rate 3% among 330,000 | AID 485346, 2010;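 active means inhibition of at least 50% at 8 µM in the primary screen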
Target sequence (O15151 whole entry, looked up): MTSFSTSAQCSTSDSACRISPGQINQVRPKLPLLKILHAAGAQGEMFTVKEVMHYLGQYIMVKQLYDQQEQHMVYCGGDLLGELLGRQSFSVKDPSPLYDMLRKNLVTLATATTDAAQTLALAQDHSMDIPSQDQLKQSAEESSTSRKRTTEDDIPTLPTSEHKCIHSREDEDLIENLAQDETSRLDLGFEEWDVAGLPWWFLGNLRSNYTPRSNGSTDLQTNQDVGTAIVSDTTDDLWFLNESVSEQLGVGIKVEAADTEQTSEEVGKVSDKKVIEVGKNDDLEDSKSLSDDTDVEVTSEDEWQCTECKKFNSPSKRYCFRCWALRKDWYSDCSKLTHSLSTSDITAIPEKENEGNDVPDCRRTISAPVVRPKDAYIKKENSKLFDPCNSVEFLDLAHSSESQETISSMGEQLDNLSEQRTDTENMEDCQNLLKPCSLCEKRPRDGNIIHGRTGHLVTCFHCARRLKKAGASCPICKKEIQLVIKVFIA
Target sequence (Q00987 whole entry, looked up): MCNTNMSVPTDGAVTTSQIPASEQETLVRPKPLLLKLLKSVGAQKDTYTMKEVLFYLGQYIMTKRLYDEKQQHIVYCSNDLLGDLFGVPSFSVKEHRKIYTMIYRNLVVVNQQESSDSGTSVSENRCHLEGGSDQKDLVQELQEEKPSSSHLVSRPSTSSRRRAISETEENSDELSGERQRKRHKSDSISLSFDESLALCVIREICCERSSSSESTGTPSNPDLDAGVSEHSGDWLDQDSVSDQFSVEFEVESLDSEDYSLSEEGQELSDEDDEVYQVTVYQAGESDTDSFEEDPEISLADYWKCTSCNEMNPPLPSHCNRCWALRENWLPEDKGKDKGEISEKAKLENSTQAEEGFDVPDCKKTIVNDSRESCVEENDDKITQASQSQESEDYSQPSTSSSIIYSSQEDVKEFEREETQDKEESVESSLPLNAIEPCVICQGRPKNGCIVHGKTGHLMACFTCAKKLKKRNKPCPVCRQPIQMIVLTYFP
Gli-Sufu antag = Gli-Sufu pathway antagonists, primary screen, luciferase luminescence, Sufu-KO-LIGHT cells, uHTS; hit rate 0.74% among 340,000; Sufu-KO-LIGHT fibroblasts, Gli luciferase reporter luminescence; inhibition, % at 5 µM;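 active means inhibition above about 55%, limit read from the data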;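 further: 0% = DMSO-treated cells and 100% = wells with medium but no cells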
697 NFkB inh = inhibitors of PMA/ionomycin-induced NF-kB reporter, 697 cells, primary screen, B-cell NF-kB inhibitor project, cell-based, luminescence, uHTS; 697 B-cell NF-kB luciferase reporter, 16 h; inhibition, % at 4 µM; hit rate 0.33% among 330,000; in the data active means inhibition above about 35%
Jurkat NFkB inh = inhibitors of induced NF-kB luciferase reporter, primary screen, TCR NF-kB activation inhibitor project, cell-based, luminescence, uHTS. Jurkat, PMA/ionomycin-induced NF-kB luciferase reporter. inhibition, % at 4 µM. hit rate 0.53% among 330,000; in the data active means inhibition above about 50%
Jurkat NFkB conf = PMA/ionomycin-induced NF-kB reporter inhibitors, Jurkat retest, confirmation, T-cell NF-kB inhibitor project, cell-based, luminescence, single concentration; hit rate 27% among 2,700; inhibition, % at 4 µM; shares compounds with Jurkat NFkB inh; Jurkat NF-kB luciferase, 16 h;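 active means inhibition reaching about 45% at 4 µM in either replicate, limit read from the data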;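 further: plate controls were PMA/ionomycin stimulated DMSO wells for no effect and unstimulated DMSO wells for full effect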
697 NFkB conf = PMA/ionomycin-induced NF-kB reporter inhibitors, 697 retest, confirmation, B-cell NF-kB inhibitor project, cell-based, luminescence, single concentration; shares compounds with 697 NFkB inh; 697 B-cell NF-kB luciferase, 16 h; inhibition, % at 4 µM; hit rate 35% among 2,000; AID 449746, 2010; in the data active means inhibition mostly above about 28%, no sharp cut-off; inactive means mostly below about 22%
Mdm2 MdmX conf = Mdm2-MdmX complex disruptors, retested hits, confirmation, luminescence, single concentration; shares compounds with Mdm2 MdmX PPI; inhibition, % at 8 µM; AID 489028, 2010; Mdm2-MdmX binding, luminescent assay; hit rate 55% among 10,000; in the data active means inhibition above about 40%
Full FLuc ctr = full-length luciferase signal inhibition, confirmation, counter-screen for Mdm2/MdmX interaction inhibitor project, cell-based, single concentration, SaOS-2 | SaOS-2 full-length luciferase counterscreen, luminescence | hit rate 77% among 6,200 | inhibition, % at 8 µM | shares compounds with Mdm2 MdmX PPI;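 active means mean inhibition at 8 µM reaching about 37%, which flags the compound as non-specific, limit read from the data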;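 further: p53-null SaOS-2 cells with luciferase driven by a doxycycline-inducible promoter; compound on cells about two nights before reading with doxycycline added after day one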
Starred values were filed as active, the others as inactive. Most compounds without a hit are left out; they make up all but 3.8% or so of the library.

How did O=C(NCc1cccs1)C1CCN(c2ccc(S(=O)(=O)N3CCOCC3)cc2Cl)CC1 do in these assays?
Shn3 3UTR inh: 31; Mdm2 MdmX PPI: 63*; Gli-Sufu antag: 27; 697 NFkB inh: -75; Jurkat NFkB inh: 76*; Jurkat NFkB conf: 54*; Mdm2 MdmX conf: 43*; Full FLuc ctr: 91*

Results for CC[C@@]1(O)C(=O)OCc2c1cc1n(c2=O)Cc2cc3c(CN(C)C)c(O)ccc3nc2-1 ?
Shn3 3UTR inh: 53; Mdm2 MdmX PPI: 88*; Gli-Sufu antag: 61*; 697 NFkB inh: -329; Jurkat NFkB inh: 73*; Jurkat NFkB conf: 95*; 697 NFkB conf: -375; Mdm2 MdmX conf: 88*; Full FLuc ctr: 52*

Results for CN(C)c1ccc(/C=C/c2ccc3ccccc3[n+]2C)cc1 ?
Shn3 3UTR inh: 67; Mdm2 MdmX PPI: 87*; Gli-Sufu antag: 87*; 697 NFkB inh: -11; Jurkat NFkB inh: 93*; Jurkat NFkB conf: 66*; Mdm2 MdmX conf: 82*; Full FLuc ctr: 13

Results for C/C(=N/NC(=O)c1ccc(C(C)(C)C)cc1)c1ccccn1 ?
Shn3 3UTR inh: 81; Mdm2 MdmX PPI: 93*; Gli-Sufu antag: 65*; 697 NFkB inh: -143; Jurkat NFkB inh: 100*; Jurkat NFkB conf: 0; Mdm2 MdmX conf: 44*; Full FLuc ctr: 55*

How did COc1cccc(NC(=O)CSc2nnc(-c3ccc(C)cc3)o2)c1 do in these assays?
Shn3 3UTR inh: -48; Mdm2 MdmX PPI: -279; Gli-Sufu antag: -22; 697 NFkB inh: -30; Jurkat NFkB inh: -185; Jurkat NFkB conf: -24

How did Cc1c(C(=O)OC2CCCC2)[nH]c2c1C(=O)CC(c1ccco1)C2 (centres undefined) do in these assays?
Shn3 3UTR inh: 90*; Mdm2 MdmX PPI: 68*; Gli-Sufu antag: 46; 697 NFkB inh: -32; Jurkat NFkB inh: 67*; Jurkat NFkB conf: 57*; Mdm2 MdmX conf: 48*; Full FLuc ctr: 78*

How did COc1ccc(N=Nc2ccc3ccccc3c2)c(O)c1 do in these assays?
Shn3 3UTR inh: -3; Mdm2 MdmX PPI: -71; Gli-Sufu antag: -20; 697 NFkB inh: -324; Jurkat NFkB inh: -140; 697 NFkB conf: -307

How did C[C@H]1O[C@@H](O[C@H]2[C@@H](O)C[C@H](O[C@H]3[C@@H](O)C[C@H](O[C@H]4CC[C@@]5(C)[C@H](CC[C@@H]6[C@@H]5C[C@@H](O)[C@]5(C)[C@@H](C7=CC(=O)OC7)CC[C@]65O)C4)O[C@@H]3C)O[C@@H]2C)C[C@H](O)[C@@H]1O do in these assays?
Shn3 3UTR inh: -23; Mdm2 MdmX PPI: 82*; Gli-Sufu antag: -29; 697 NFkB inh: 92*; Jurkat NFkB inh: 96*; Jurkat NFkB conf: 97*; 697 NFkB conf: 93*; Mdm2 MdmX conf: 75*; Full FLuc ctr: 15

What do the screens show for `C#CC(=O)N(c1cc(OC)ccc1OC)C(C(=O)NC1CCCC1)c1cccs1` (centres undefined)?
Shn3 3UTR inh: 90*; Mdm2 MdmX PPI: 100*; Gli-Sufu antag: 86*; 697 NFkB inh: 99*; Jurkat NFkB inh: 95*; Jurkat NFkB conf: 85*; 697 NFkB conf: 105*; Mdm2 MdmX conf: 100*; Full FLuc ctr: 52*

Results for Cc1ccc2nc(-c3ccc4c(c3)OCCO4)cn2c1 ?
Shn3 3UTR inh: 66; Mdm2 MdmX PPI: 94*; Gli-Sufu antag: 65*; 697 NFkB inh: -21; Jurkat NFkB inh: 83*; Jurkat NFkB conf: 51*; Mdm2 MdmX conf: 98*; Full FLuc ctr: 55*

What do the screens show for `CCN1CCN(c2ccc(S(=O)(=O)N3CCCCC3)cc2NC(=O)/C=C/c2ccc([N+](=O)[O-])cc2)CC1`?
Shn3 3UTR inh: -36; Mdm2 MdmX PPI: 99*; Gli-Sufu antag: 19; 697 NFkB inh: -3; Jurkat NFkB inh: 52*; Jurkat NFkB conf: 34; Mdm2 MdmX conf: 92*; Full FLuc ctr: 48*

Results for O=C(/C=C/c1ccco1)Nc1ccc2c(c1)OCCO2 ?
Shn3 3UTR inh: -4; Mdm2 MdmX PPI: -133; Gli-Sufu antag: -132; 697 NFkB inh: -208; Jurkat NFkB inh: -160; Jurkat NFkB conf: -58

How did COC(=O)c1ccc(C)c(NS(=O)(=O)c2ccc3c(c2)OCCO3)c1 do in these assays?
Shn3 3UTR inh: 11; Mdm2 MdmX PPI: 64*; Gli-Sufu antag: 49; 697 NFkB inh: 3; Jurkat NFkB inh: 58*; Jurkat NFkB conf: 52*; Mdm2 MdmX conf: 60*; Full FLuc ctr: 78*

Results for CCCNC(=O)Cn1nc(C)n2c(cc3cc(F)ccc32)c1=O ?
Shn3 3UTR inh: 5; Mdm2 MdmX PPI: -26; Gli-Sufu antag: -17; 697 NFkB inh: -10; Jurkat NFkB inh: -38

What do the screens show for `O=C(Oc1ccc2ccccc2c1Cl)N1CCCC1`?
Shn3 3UTR inh: -67; Mdm2 MdmX PPI: -133; Gli-Sufu antag: -99; 697 NFkB inh: -386; Jurkat NFkB inh: -154; Jurkat NFkB conf: -101; 697 NFkB conf: -337

Results for COC(=O)CCCCCN1C(=O)NC(C2CC2)C(C(=O)OCc2ccccc2)=C1C (centres undefined) ?
Shn3 3UTR inh: 27; Mdm2 MdmX PPI: 12; Gli-Sufu antag: -6; 697 NFkB inh: 6; Jurkat NFkB inh: 18

Results for COC(=O)c1cccc(CC2(C)C(=O)Nc3ccc(OC(F)(F)F)cc32)c1 (centres undefined) ?
Shn3 3UTR inh: 13

How did CCOC(=O)CSc1nc2cc(C)ccc2cc1C#N do in these assays?
Shn3 3UTR inh: -104; Mdm2 MdmX PPI: -73; Gli-Sufu antag: -11; 697 NFkB inh: -119; Jurkat NFkB inh: -156; Jurkat NFkB conf: -89

Results for O=C(Nc1ccc2ccccc2c1)c1ccc(Cl)cc1 ?
Shn3 3UTR inh: -18; Mdm2 MdmX PPI: -126; Gli-Sufu antag: -113; 697 NFkB inh: -476; Jurkat NFkB inh: -215; Jurkat NFkB conf: -126; 697 NFkB conf: -486
